Only a selection was taken, and hits are over-represented in it overall.
KDM5B inhibitor: blocks human KDM5B histone demethylase activity | Q9UGL1 | KDM5B demethylase, FDH-coupled NADH fluorescence (FDH is formaldehyde dehydrogenase) | Potency, µM (highest dose often 57.7 µM), hits mostly inhibitors | hit rate 2.6% among 220,000; active = well fitted inhibition curve with a large enough effect; note: 0% is about no effect; nearly all actives have a fitted effect of over 70% in size
Target sequence (Q9UGL1 whole entry, looked up): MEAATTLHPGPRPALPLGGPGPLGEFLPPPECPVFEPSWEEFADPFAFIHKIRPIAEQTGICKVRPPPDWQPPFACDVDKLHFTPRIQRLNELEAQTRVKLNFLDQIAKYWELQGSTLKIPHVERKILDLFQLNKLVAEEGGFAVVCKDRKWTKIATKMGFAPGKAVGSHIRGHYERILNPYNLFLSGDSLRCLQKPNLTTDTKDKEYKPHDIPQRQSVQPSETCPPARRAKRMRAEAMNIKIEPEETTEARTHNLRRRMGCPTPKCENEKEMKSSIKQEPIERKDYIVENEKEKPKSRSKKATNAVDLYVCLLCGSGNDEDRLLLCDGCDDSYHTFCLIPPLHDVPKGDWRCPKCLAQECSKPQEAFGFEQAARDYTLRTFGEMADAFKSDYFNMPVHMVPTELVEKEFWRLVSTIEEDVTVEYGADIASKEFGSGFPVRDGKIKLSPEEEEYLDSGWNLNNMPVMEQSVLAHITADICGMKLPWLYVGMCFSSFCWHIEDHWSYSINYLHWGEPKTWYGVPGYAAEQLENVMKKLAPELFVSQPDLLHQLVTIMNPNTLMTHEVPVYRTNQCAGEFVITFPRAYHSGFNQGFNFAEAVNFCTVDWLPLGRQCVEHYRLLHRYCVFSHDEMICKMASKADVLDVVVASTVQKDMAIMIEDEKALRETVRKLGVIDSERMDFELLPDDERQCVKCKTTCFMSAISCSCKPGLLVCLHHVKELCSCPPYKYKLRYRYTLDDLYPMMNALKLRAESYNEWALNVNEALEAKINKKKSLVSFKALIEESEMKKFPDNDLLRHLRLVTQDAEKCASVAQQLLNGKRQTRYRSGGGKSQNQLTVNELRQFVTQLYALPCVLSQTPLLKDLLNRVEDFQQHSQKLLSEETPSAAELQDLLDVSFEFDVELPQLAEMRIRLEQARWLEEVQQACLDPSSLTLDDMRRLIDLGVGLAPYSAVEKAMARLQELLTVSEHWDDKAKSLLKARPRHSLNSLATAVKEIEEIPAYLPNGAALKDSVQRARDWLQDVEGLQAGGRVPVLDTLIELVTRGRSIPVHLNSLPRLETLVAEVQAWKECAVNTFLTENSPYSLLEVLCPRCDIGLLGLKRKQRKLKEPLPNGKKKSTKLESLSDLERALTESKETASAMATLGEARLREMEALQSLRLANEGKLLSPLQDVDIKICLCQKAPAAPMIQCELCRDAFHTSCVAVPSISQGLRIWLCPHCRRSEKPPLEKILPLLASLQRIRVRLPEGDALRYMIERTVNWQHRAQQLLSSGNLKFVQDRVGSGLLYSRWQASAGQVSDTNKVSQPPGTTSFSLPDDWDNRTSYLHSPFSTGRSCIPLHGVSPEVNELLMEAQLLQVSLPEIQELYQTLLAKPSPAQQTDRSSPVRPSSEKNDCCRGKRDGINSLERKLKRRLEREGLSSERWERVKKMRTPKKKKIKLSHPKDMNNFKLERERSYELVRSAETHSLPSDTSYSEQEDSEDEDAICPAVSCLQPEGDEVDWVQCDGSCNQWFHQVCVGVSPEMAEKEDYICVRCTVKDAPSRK
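Here, H3K4me3 peptide (12.5 µM in substrate mix) is demethylated by KDM5BΔAP, 200 nM final, after 10 min compound exposure. Formaldehyde product is coupled through FDH (0.25 U/mL in mix) to NADH fluorescence; 30-min ΔRFU feeds dose-response curves.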
* marks the source's active call; other numbers are inactive results; i = inactive. Potency is the fitted concentration of half-maximal effect.

SMILES	KDM5B inhibitor
Cc1ccc(C(=O)N2CCC(n3c(C)cnc3-c3ccccc3)CC2)cn1	i
CCc1nc2c(c(-c3ccc(Cl)cc3)n1)CCN(CC1CCCCC1)CC2	i
CCNC(=O)N1CC(Oc2cccc(-c3nc(C)no3)c2)C1	i
Cc1ccc(C(=O)NCc2nnc3cc(-c4nc(C5CC5)no4)ccn23)cc1C	28µM*
CC(C)CNC(=O)N1CCCC(c2nc(CCOc3ccc(F)cc3)no2)C1 (centres undefined)	i
CN(C)c1nc(N(C)C)nc(-n2cnc(SCc3ccccc3)n2)n1	i
CCOC(=O)c1[nH]c(C)c(/C(Br)=C/Br)c1C	i
COc1ccc(S(=O)(=O)Oc2ccc3c(c2)O/C(=C\c2sccc2C)C3=O)cc1	i
CCOC(=O)C[C@@H]1C[C@@H](C(C)C)[C@H](CNS(=O)(=O)c2ccc(NC(C)=O)cc2)C=C1C	i
Cc1ccc(S(=O)(=O)N2CC[C@H](c3nc4ccccc4[nH]3)C2)cc1	i
CC1(C)CC(NC(=O)C2CCCN(c3ncnc4nc[nH]c34)C2)CC(C)(C)N1 (centres undefined)	i
COc1ccc2[nH]c3c(c2c1)CCN(C)C31CCN(C(=O)c2nccc3ccccc23)CC1	i
COCCNC(=O)c1cc(Br)cn2ccnc12	40µM*
CN1CC(=O)N(C2CCCNCC2)Cc2c1ncnc2N1CCCCCC1 (centres undefined)	i
COc1ccc(C(=O)N2CCC3(CC2)CC(c2nc(C)no2)N(C)C3)cc1F (centres undefined)	i
Cc1cc(C)cc(NS(=O)(=O)c2ccc3c(c2)-c2oncc2CO3)c1	i
CNC(=O)NC(=O)C(c1ccccc1)N(C)Cc1ccccc1 (centres undefined)	i
Cc1ccc(C(=O)NC(c2cccnc2)c2ccc(C)c(C)c2)cc1 (centres undefined)	i
C=CC[C@H]1CC=C[C@H](CC=C)[N+]1(C)C	i
CCc1ccccc1NC(=O)c1nn(C)c(=O)c2ccccc12	i
O=C1NC2(CCN(C(=O)c3ccc(Cl)cc3)CC2)COc2ccccc21	i
O=C(O)c1ccc2c(c1)OCCOCCOCCOCCO2	i
CN1CC(=O)N(C2CCCNCC2)Cc2c1ncnc2N1CCN(c2ccccn2)CC1 (centres undefined)	79µM*
Cc1ccc(NC(=O)CSc2nc3ccncc3[nH]2)cc1F	i
O=C(Cc1ccc(Cl)cc1)NC1CCN(c2cc(-c3ccccc3)[nH]n2)CC1	i
SMILES	KDM5B inhibitor
Cc1ccc(NC(=O)C(C)N(C)Cc2ccc3c(c2)OCCO3)cc1F (centres undefined)	i
Cc1occc1C(=O)OCC(=O)c1sc2ccccc2c1C	i
Cc1ccc(CNC(=O)c2ccc3c(c2)CN(Cc2cc(F)c(F)c(F)c2)CCO3)cc1	i
Cc1noc(-c2cccn3c(CNC(=O)c4cccnc4)nnc23)n1	28µM*
O=C(O)C(c1c[nH]c2ccc(Cl)cc12)N1CCN(CCOc2ccc(Cl)cc2)CC1 (centres undefined)	i
Cc1nn(C)c2sc(C(=O)N3CCN(S(=O)(=O)c4ccccc4Cl)CC3)cc12	i
O=C(O)CCC(=O)N1Cc2[nH]cnc2C[C@H]1c1nc(-c2ccc(OC(F)(F)F)cc2)no1	i
CC(C)c1noc(-c2cn(C3CCN(C(=O)c4cc(Cl)ccc4F)C3)nn2)n1 (centres undefined)	i
COc1ccc(-c2nc(-c3c(C)noc3C)cc3cc(CO)oc23)cn1	35µM*
COc1ccc(N2CC(c3noc(-c4cccc(C)c4)n3)CC2=O)cc1 (centres undefined)	i
COc1ccc(NC(=O)CCc2ncc(-c3ccccc3Cl)o2)c(OC)c1	i
C[S+](=O)([O-])c1cccc(CN2CC(COc3ccccc3)C3(C2)CN(c2ccccc2)C3)c1 (centres undefined)	35µM*
CCCn1cc(-c2ccncc2)cc1C(=O)N1CCN(c2ccccc2F)CC1	i
CCc1ccc(C(=O)N(C)C)cc1	i
CS(=O)(=O)N1C[C@H]2CCN(C(=O)c3cccc4[nH]ccc34)C[C@H]21	18µM*
COc1ccc(-c2ccnc3nc(CC(C)C)nn23)cc1OC	28µM*
COCCN1C(=O)c2ccccc2C(C(=O)NCc2ccc(OC)cc2)C12CCCC2 (centres undefined)	i
c1ccc(-c2nc(CN3CCCC3c3ccsc3)co2)cc1 (centres undefined)	i
CN1CCCCCCN(S(=O)(=O)c2cccc(F)c2)[C@H]2CCC[C@H]2C1=O	i
CN(C)c1ccc(S(=O)(=O)N2CCCCC2)cc1NS(=O)(=O)c1ccc2ccccc2c1	i
O=C(N[C@H]1CCN2C(=O)c3ccccc3NC(=O)[C@H]12)C1CCCC1	i
Cc1ccc(CN(c2ccc(C(=O)NCc3ccccc3C)cc2)S(C)(=O)=O)cc1	i
O=C(Cc1ccc(Cl)cc1)N1CCN(c2nnc3ccccn23)CC1	25µM*
Cc1cc(C)cc(NC(=O)c2cc(C)nc3ccccc23)c1	i
CC(=O)c1ccc(OC(=O)c2cnc(C)cn2)cc1	i
SMILES	KDM5B inhibitor
O=C(CCc1ncc(-c2c(F)cccc2F)o1)NCc1ccco1	i
Cc1ccc(C)c(C(=O)NCc2nnc3cc(-c4nc(C)no4)ccn23)c1	25µM*
Cc1nc(-c2c(Cl)cccc2Cl)sc1C(=O)N1CCCC(C(=O)O)C1 (centres undefined)	i
COc1ccc(Nc2ccc3c(n2)CN(Cc2ccccc2)C(=O)CO3)cn1	i
COCc1ccc2c(c1)c(OC(C)(C)C(=O)NCCCn1ccnc1)nn2Cc1cccc(OC)c1	22µM*
CC1CN(C(=O)CCc2ncc(-c3ccc(F)cc3)o2)CCO1 (centres undefined)	i
CCCNC(=O)N1CCC(Oc2ccccc2-c2nc(-c3ccncc3)no2)C1 (centres undefined)	i
COc1cc(NC(=O)Cc2nc(-c3ccccc3)oc2C)cc(OC)c1	i
COc1ccc(OCCCN)cc1	i
Cc1ccc(NS(=O)(=O)c2cc([N+](=O)[O-])ccc2NN)c(C)c1	i
CN(Cc1ccccc1)C(=O)CCNc1c(-c2cccc(F)c2)nc2cnccn12	25µM*
CCOCC(=O)N1CCC2(CC1)NCCc1c2[nH]c2ccc(OC)cc12	16µM*
COc1ccccc1-c1cc(C(=O)N2CCOCC2)nn2cccc12	i
Cc1nc2c(c(-c3ccc(Cl)cc3)n1)CCN(C(=O)Cc1cccc(Cl)c1)CC2	i
CN(C)c1nc2c(c(=O)[nH]1)CCN(Cc1ccc(Br)cc1)CC2	i
CCCOc1cc(C)c(Cl)cc1S(=O)(=O)N1CCCCC1	i
COc1ccc2[nH]c(CNc3cc(C4CC(N)C4)nc(C)n3)cc2c1 (centres undefined)	20µM*
Cc1ccc2c(CSc3ncn[nH]3)cc(=O)oc2c1C	i
N#CC1=C(SCc2ccc(Br)cc2)NC(=O)C(C#N)C12CCCCC2 (centres undefined)	i
N#Cc1cccc(C(=O)NC(c2cccs2)C2CCCC2)c1 (centres undefined)	i
COc1ccc(CN2CC3ON=C(C(=O)O)C3C2)cc1 (centres undefined)	i
C[C@@H]1CC2(CCCN2)C[C@H]1C	i
COc1ccc(-c2ccnc3nc(C(C)C)nn23)c(F)c1	i
O=c1cc(-c2ccccn2)oc2c(NCc3ccccc3)nccc12	40µM*
O=c1c2nc(-c3ccsc3)ccc2ncn1-c1ccccc1	40µM*

Assay outcomes from PubChem.
